ALR inh – inhibitors of human sulfhydryl oxidase ALR; P55789; purified ALR, DTT oxidation, H2O2 HRP-luminol luminescence; inhibition, % (test concentration not listed); 290,000 compounds, 3.8% hits;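 active means mean replicate inhibition above about 79%, with every replicate also reaching it, limit read from the data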
Target sequence (P55789 whole entry, looked up): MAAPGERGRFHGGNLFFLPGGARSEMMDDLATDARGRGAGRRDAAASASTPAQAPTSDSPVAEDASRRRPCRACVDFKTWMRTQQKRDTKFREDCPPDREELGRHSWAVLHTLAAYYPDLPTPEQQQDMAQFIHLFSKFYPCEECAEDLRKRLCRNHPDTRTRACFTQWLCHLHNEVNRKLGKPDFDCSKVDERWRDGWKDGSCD
Rce1 inhib – inhibitors of yeast Ras-converting enzyme; Q03530; yeast membranes, quenched prenylated peptide cleavage fluorescence; calls only; 290,000 compounds, 0.27% hits; AID 2563;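 active means fall in fluorescence gain of 50% or more versus controls, with final raw signal at or below 3038400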
Efflux pump inh – blocks antifungal efflux pumps in multiplex yeast assay | S. cerevisiae Candida pump triplex, Nile Red efflux | inhibition, % at 10 µM | 330,000 compounds, 0.44% hits | AID 485275;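 active means plate passing quality check with inhibition over a set limit, or well fluorescence over plate mean plus 4 SD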;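 further: Nile Red retained in pooled yeast measured as flow cytometry median fluorescence; higher means more Nile Red kept so more efflux inhibition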
GRK2 inh – human GRK2 inhibition via aptamer displacement. P25098. bead flow cytometry, FAM-aptamer displacement from GRK2. inhibition of aptamer binding, % at 10 µM. 330,000 compounds, 0.59% hits. AID 488847;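 active means inhibition of aptamer binding above 40%, roughly 3 SD of noise, on plates passing a quality check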;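 further: median bead fluorescence of bound FAM aptamer so fluorescent compounds give negative values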
Rtt109 Vps75 – blocks Candida albicans Rtt109/Vps75 acetyltransferase activity; Q5AAJ8; purified Rtt109/Vps75, ThioGlo CoA-SH fluorescence, 4 h; inhibition, % at 34.9 µM; 330,000 compounds, 0.16% hits; AID 540336;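 active means inhibition of at least 50% in every replicate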
Target sequence (Q5AAJ8 whole entry, looked up): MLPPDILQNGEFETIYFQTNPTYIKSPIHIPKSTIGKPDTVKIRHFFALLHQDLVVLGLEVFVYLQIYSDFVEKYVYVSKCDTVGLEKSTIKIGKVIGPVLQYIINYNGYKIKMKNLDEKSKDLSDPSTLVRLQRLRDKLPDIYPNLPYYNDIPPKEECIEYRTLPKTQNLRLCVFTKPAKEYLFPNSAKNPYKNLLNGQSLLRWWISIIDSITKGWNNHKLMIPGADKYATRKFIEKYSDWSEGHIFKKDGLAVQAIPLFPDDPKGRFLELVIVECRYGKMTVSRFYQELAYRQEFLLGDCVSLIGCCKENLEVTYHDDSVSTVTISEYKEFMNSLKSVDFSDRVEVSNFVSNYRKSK
HDAC3 inhib – inhibitors of human histone deacetylase 3. 320,000 compounds, 0.15% hits. recombinant HDAC3, fluorogenic peptide/trypsin coupled, fluorescence. inhibition, % at 8.3 µM. AID 2718; in the data active means inhibition above about 26%, passing the limit was not always enough
GRK2 CP1 – confirmation of human GRK2 inhibitors displacing RNA aptamer. AID 504451. aptamer displacement, % at 10 µM. 2,000 compounds, 4% hits. shares compounds with GRK2 inh. bead-bound GRK2, FAM-aptamer displacement, flow cytometry;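 active means aptamer displacement above 40%, near three times the noise of non-fluorescent compounds, on plates passing quality checks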;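 further: negative values mostly reflect intrinsic compound fluorescence rather than true enhancement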
Aptamer quench – fluorescent aptamer quenching in GRK2 counter-screen dose response. shares compounds with GRK2 inh. Fluorescent RNA aptamer beads, flow cytometry; active compounds read high. fluorescence change (kMESF span), kMESF (concentration not given with the values). 110 tested, under 10 active. AID 504521;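 active means compounds whose bead fluorescence drops by more than 37 kMESF across the dose range, marking them as dye quenchers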
Aptamer quench SP – aptamer fluorescence quenching in GRK2 counter-screen; AID 504580; fluorescence response (% of DMSO), % at 10 µM; Carboxyfluorescein RNA aptamer on beads, flow cytometry quenching; active compounds read low; 2,000 tested, under 10 active; shares compounds with GRK2 inh;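 active means compounds that quench the bead-bound fluorescent RNA probe, cutting fluorescence to under half of the solvent control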;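 further: counterscreen run without GRK2 so only probe quenching by compound is measured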
GRK2 confirm 2 – confirmation of human GRK2 inhibitors binding RNA aptamer site; shares compounds with GRK2 inh; 360 tested, under 10 active; AID 504782; inhibition of aptamer binding, % at 10 µM; bead-bound GRK2, FAM-aptamer displacement, flow cytometry;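 active means inhibition of aptamer binding above 40%, about triple the noise seen with nonglowing compounds, on plates passing quality control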;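 further: negative values mostly come from compounds that fluoresce themselves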
FAM quench SP – aptamer fluorescence quenching in GRK2 counter-screen; shares compounds with GRK2 inh; carboxyfluorescein RNA aptamer beads, flow cytometry quenching; active compounds read low; fluorescence response vs DMSO, % at 10 µM; 360 tested, under 10 active; AID 588494;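 active means response vs DMSO under 50%, meaning signal dropped by over half, treated as fluorescence quencher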;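 further: labelled aptamer on streptavidin beads without GRK2 as a quench counter-screen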
Hits are given with their value; – = inactive; · = no result shown; + = active, no number. Compounds with a hit are over-represented: about 4.5% of the library has one in this group of screens.

SMILES	ALR inh	Rce1 inhib	Efflux pump inh	GRK2 inh	Rtt109 Vps75	HDAC3 inhib	GRK2 CP1	Aptamer quench SP	others
CCOCCc1nnc(NC(=O)C2CC(=O)N(c3ccc(OCC)cc3)C2)s1 (centres undefined)	–	–	–	93	–	–	–	–
CCc1ccc(/C(C)=N/NC(=O)CNC(=O)/C=C/c2ccco2)cc1	·	–	–	42	·	–	–	–
Cc1cc(=O)oc2cc(OC(C)C(=O)NC3(C#N)CCCCC3)ccc12 (centres undefined)	·	·	–	–	–	–	·	·
COc1cc(N(C)C)c([N+](=O)[O-])cc1C(=O)N1CCOCC1	–	–	–	–	–	–	·	·
Cc1nc(-c2cccs2)sc1C(=O)O	–	–	–	–	–	–	·	·
O=C(Nc1ccc(F)cc1)OCCOc1ccc([N+](=O)[O-])cc1	–	–	–	–	–	–	·	·
CN1CCCN(C(=O)c2c(F)cccc2Cl)CC1	–	–	–	–	–	–	·	·
O=C(O)C1Nc2c(O)cc(Cl)c([N+](=O)[O-])c2C2C=CCC12 (centres undefined)	–	–	–	69.0	–	·	68.2	–	Aptamer quench=–
C=CCNC(=O)C1CC(=O)N(c2ccc(OCC(=O)Nc3ccc(Cl)cc3)cc2)C1 (centres undefined)	–	–	–	–	–	–	·	·
CCOC(=O)c1c(-c2cccs2)csc1NC(=O)CSc1ncn[nH]1	–	–	–	90.0	–	–	–	–
C=C(C)C(=O)N1CC2(CC(c3cccc(NC(=O)/C=C\C=C/C)c3)=NO2)C[C@H]1C(N)=O (some centres undefined)	–	–	–	–	–	–	·	·
O=C1C2CCCN2C(=O)N1CCCCN1CCN(c2cccc(Cl)c2)CC1 (centres undefined)	–	–	–	100.0	–	–	·	·	GRK2 confirm 2=–;FAM quench SP=–
COC(=O)c1cc(-c2ccc(Br)cc2)n[nH]1	–	–	–	54.0	–	–	–	–
Cc1cccc(Cl)c1NNC(=O)Nc1c([N+](=O)[O-])c(C)nn1C	–	–	–	44	–	–	–	–
Cc1cc([N+](=O)[O-])cnc1N1CCOCC1	–	–	–	88.0	·	–	–	–
O=C(CC1C(=O)NCCN1C1CCCC1)NCc1cccc(OC(F)(F)F)c1 (centres undefined)	–	–	–	–	–	–	·	·
CCN(C(=O)CN1C(=O)c2ccc([N+](=O)[O-])cc2C1=O)C1CCCCC1	–	–	–	69	–	–	·	·	GRK2 confirm 2=–;FAM quench SP=35
CC(NC(=O)c1cccc(S(=O)(=O)N2CCN(C)CC2)c1)c1ccc(Cl)cc1Cl (centres undefined)	–	–	–	75.0	–	–	–	–
CN(C)S(=O)(=O)c1ccc(C(=O)NN2C(=O)NC3(CCCCC3)C2=O)cc1	·	·	·	·	–	·	·	·
Fc1ccc2c(c1)C(c1ccc(N3CCOCC3)cc1)=NNC(c1cccs1)=N2	–	–	–	–	–	–	·	·
CCc1sc(C(=O)Nc2nccs2)cc1C	–	–	–	–	–	–	–	–
COc1ccc(OC)c(CNC(=O)c2ccc(C)c(NC(=O)C3=C(C)OCCS3)c2)c1	–	–	–	–	–	–	–	–
NC(=O)C1CCN(CC(=O)Nc2ccccc2Sc2ccccc2)CC1	–	–	–	–	–	–	·	·
Cc1ccc(OCCSc2cc(C)nc(N)n2)cc1	–	–	–	84	–	–	–	–
CCOC(=O)C1CCCN(C(=O)CSc2ccc(NC(C)=O)cc2)C1 (centres undefined)	·	–	–	–	–	–	·	·
SMILES	ALR inh	Rce1 inhib	Efflux pump inh	GRK2 inh	Rtt109 Vps75	HDAC3 inhib	GRK2 CP1	Aptamer quench SP	others
Cc1ccc(NC(=O)c2cccc(S(=O)(=O)N3CCN(c4ccccc4)CC3)c2)nc1	·	–	–	100	–	·	–	–
CCN(CC)c1ccc(-n2c(O)c(C=C3N=c4ccccc4=N3)sc2=S)cc1	–	–	–	–	–	–	·	·
C=CCn1c(N)cc(=O)nc1SCC(=O)N1CCN(c2ccc(F)cc2)CC1	–	–	–	56	–	–	–	–
CCOC(=O)c1oc2c(C)c(O)ccc2c(=O)c1-c1nncn1-c1ccccc1	–	–	–	75	–	–	–	–
O=C(C1CCN(S(=O)(=O)N2CCC3(CC2)OCCO3)CC1)N1CCc2ccccc2C1	–	–	–	–	–	–	·	·
COCCCNC(=O)c1c(N)n(-c2ccccc2)c2nc3ccccc3nc12	–	–	–	–	·	–	·	·
O=C(Cn1cc([N+](=O)[O-])cn1)N1CCc2ccccc21	–	·	–	–	–	–	–	–
O=C(CSc1nnc(Nc2ccccc2F)s1)NC(=O)CN1CCCC1=O	–	·	–	47.0	–	–	–	–
CCC1CCCCN1Cc1nc2c(c(=O)n(C)c(=O)n2C)n1CCCc1ccccc1 (centres undefined)	–	–	–	–	–	–	–	–
COC(=O)c1ccc(/C=N/Nc2nc3ccccc3[nH]2)cc1	–	–	–	–	–	–	·	·
Fc1ccc2cc(-c3ccccc3F)ncc2c1	–	·	–	100	–	–	·	·	GRK2 confirm 2=–;FAM quench SP=–
c1ccc(Nc2nc(-c3cccs3)cs2)nc1	–	–	–	–	–	–	·	·
Cc1cc2ccccc2n1CCNC(=O)C1CCCC1	–	–	–	99.0	–	–	–	–	GRK2 confirm 2=–;FAM quench SP=–
CCN(CC)S(=O)(=O)c1ccc2c(c1)c(=O)c(C(=O)NCCc1ccccc1)cn2C	–	–	–	–	–	–	·	·
O=C(Nc1cccc(F)c1)C1CCCN(c2cnccn2)C1 (centres undefined)	–	–	–	–	–	·	·	·
CSCCC(NC(=O)/C(=C\c1ccc(Cl)cc1)NC(=O)c1ccccc1)C(=O)O (centres undefined)	–	–	–	–	–	–	·	·
CC(NC(=O)C(c1ccccc1)c1ccccc1)C(=O)N1CCCCC1 (centres undefined)	–	–	–	–	–	–	·	·
CC(=O)Nc1ccc(S(=O)(=O)N2CCCN(c3nc(C)cc(C)c3C#N)CC2)cc1	–	–	–	–	–	–	·	·

Screens: PubChem, several laboratories
